Measurements published in PubChem BioAssay (NCI).
Compounds without any hit were thinned out: in the full panel of roughly 79,000, 15% have a hit. Active and inactive are the calls of the source. Rule as the data show it: active = growth inhibition above about 70%; inactive = the rest.

Columns and labels:
[1] = NCI Yeast Anticancer Drug Screen. Data for the wt1 strain (AID 149);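 also: 0% = growth of vehicle-treated wt1 cultures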; conditions: S. cerevisiae wt1 strain (SPY 50644) growth inhibition, stronger effect = higher value
Outline: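 Vehicle-normalised growth inhibition; strain wt1; compound exposure.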

[2] = NCI Yeast Anticancer Drug Screen. Data for the rad50EPP+ strain (AID 151);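 also: 0% = growth of vehicle-treated control cultures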; conditions: S. cerevisiae rad50 mutant strain, stronger effect = higher value
Outline: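 Read-out is yeast growth inhibition relative to vehicle; cells used were the rad50EPP+ strain.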

[3] = NCI Yeast Anticancer Drug Screen. Data for the mgt1 strain (AID 153); conditions: S. cerevisiae mgt1 mutant growth inhibition, stronger effect = higher value
Outline: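 Measured: inhibition of mgt1 yeast growth by compound, normalized to vehicle-treated cultures.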

[4] = NCI Yeast Anticancer Drug Screen. Data for the rad50 strain (AID 155);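 also: 0% = growth of vehicle-only cultures of the same strain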; conditions: S. cerevisiae rad50 strain growth inhibition, stronger effect = higher value
Outline: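 A DNA repair-deficient yeast mutant serves as the test organism; compound-induced growth inhibition is calculated against vehicle-treated cells.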

[5] = NCI Yeast Anticancer Drug Screen. Data for the mec2-1 strain (AID 157); conditions: S. cerevisiae mec2-1 strain, stronger effect = higher value
Outline: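 Using mec2-1 yeast: add compound, measure growth, express inhibition versus vehicle-treated cultures.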

[6] = NCI Yeast Anticancer Drug Screen. Data for the rad14 strain (AID 159);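 also: 0% = growth of vehicle-treated control cultures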; conditions: S. cerevisiae rad14 strain growth inhibition, stronger effect = higher value
Outline: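 Vehicle-treated cultures served as the baseline for growth inhibition of a DNA repair-mutant yeast strain exposed to each compound.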

[7] = NCI Yeast Anticancer Drug Screen. Data for the sgs1 mgt1 strain (AID 161);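 also: 0% = growth of cultures given vehicle only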; conditions: S. cerevisiae sgs1 mgt1 strain, stronger effect = higher value
Outline: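 Percent growth inhibition was derived by comparing compound-exposed mutant yeast with vehicle-exposed cultures. The strain carries alterations in DNA damage repair.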

[8] = NCI Yeast Anticancer Drug Screen. Data for the CLN2oe strain (AID 163);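 also: 0% = growth of vehicle-only control cultures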; conditions: S. cerevisiae CLN2oe strain, stronger effect = higher value
Outline: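 Whole-cell yeast growth assay. A strain engineered for altered cell-cycle control received compound, and inhibition relative to vehicle-treated cultures was recorded.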

[9] = NCI Yeast Anticancer Drug Screen. Data for the cln2 rad14 strain (AID 165);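 also: 0% = growth equal to vehicle treated cultures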; conditions: S. cerevisiae cln2 rad14 strain, stronger effect = higher value
Outline: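 Yeast strain cln2 rad14, bearing defects in cell cycle control and DNA repair, serves as the test system; values reflect growth inhibition compared with vehicle.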

[10] = NCI Yeast Anticancer Drug Screen. Data for the bub3 strain (AID 167); conditions: S. cerevisiae bub3 mutant strain, stronger effect = higher value
Outline: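 Inhibition values come from growth of compound-treated mutant yeast normalised to vehicle-treated controls.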

[11] = NCI Yeast Anticancer Drug Screen. Data for the wt2 strain (AID 169);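 also: 0% = growth of vehicle-treated yeast cultures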; conditions: S. cerevisiae wt2 strain growth inhibition, stronger effect = higher value
Outline: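 Treated yeast vs. vehicle-treated yeast: growth inhibition determined.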

[12] = NCI Yeast Anticancer Drug Screen. Data for the mlh1 strain (AID 171);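 also: 0% = growth of vehicle-treated control cultures of the same strain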; conditions: S. cerevisiae mlh1 strain growth inhibition, stronger effect = higher value
Outline: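 A yeast strain with a defined genetic lesion serves as the test organism. Cultures receive compound or vehicle, and growth is measured.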

[13] = NCI Yeast Anticancer Drug Screen. Data for the sgs1 strain (AID 173);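 also: 0% = growth of vehicle-only control cultures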; conditions: S. cerevisiae sgs1 mutant, stronger effect = higher value
Outline: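 A genetically defined yeast mutant is incubated with the test compound, and its growth is compared to that of the same strain given vehicle.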

[14] = NCI Yeast Anticancer Drug Screen. Data for the mlh1 rad18 strain (AID 175); conditions: S. cerevisiae mlh1 rad18 strain growth inhibition, stronger effect = higher value
Outline: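 Steps: expose repair-defective yeast to compound; measure growth; express inhibition against vehicle-treated controls.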

[15] = NCI Yeast Anticancer Drug Screen. Data for the rad18 strain (AID 177); conditions: S. cerevisiae rad18 mutant growth inhibition, stronger effect = higher value
Outline: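 Measured value is growth inhibition of a yeast strain bearing a DNA repair alteration, referenced to vehicle-treated cells.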

[16] = at 5.0 µM (retest, dose inferred, filed as 0.5)
[17] = at 50.0 µM (retest, dose inferred, filed as 5.0)

Measured: growth inhibition

NNc1nnc(-c2ccccc2)nc1Cc1ccccc1
inactive: [1]; at 1.2 µM -25% | [1]; at 3.7 µM -15% | [1]; at 11.0 µM -7% | [2]; at 1.2 µM -12% | [2]; at 3.7 µM -3% | [2]; at 11.0 µM 12% | [2]; at 33.0 µM 48% | [3]; at 1.2 µM 16% | [3]; at 3.7 µM 21% | [3]; at 11.0 µM 21% | [4]; at 1.2 µM 4% | [4]; at 3.7 µM -1% | [4]; [16] -35% | [4]; at 11.0 µM 10% | [4]; [17] -4% | [4]; at 50.0 µM 67.1% | [5]; at 1.2 µM -11% | [5]; at 3.7 µM -9% | [5]; [16] 2% | [5]; at 11.0 µM -8% | [6]; at 1.2 µM -8% | [6]; at 3.7 µM -16% | [6]; at 11.0 µM -12% | [7]; [16] -7% | [8]; at 1.2 µM 25% | [8]; at 3.7 µM 18% | [8]; at 11.0 µM 11% | [9]; [16] 12% | [10]; at 1.2 µM 16% | [10]; at 3.7 µM 5% | [10]; [16] -9% | [10]; at 11.0 µM -17% | [11]; at 1.2 µM -34% | [11]; at 3.7 µM -30% | [11]; at 11.0 µM -11% | [12]; at 1.2 µM 6% | [12]; at 3.7 µM 4% | [12]; at 11.0 µM 27% | [13]; at 1.2 µM -15% | [13]; at 3.7 µM -15% | [13]; at 11.0 µM -6% | [14]; [16] -30% | [15]; at 1.2 µM -17% | [15]; at 3.7 µM -30% | [15]; at 11.0 µM -5%
active: [1]; at 33.0 µM 96% | [1]; at 100.0 µM 88% | [2]; at 100.0 µM 90% | [3]; at 33.0 µM 97% | [3]; at 100.0 µM 88% | [4]; at 33.0 µM 96% | [4]; at 100.0 µM 93% | [5]; at 33.0 µM 95% | [5]; [17] 90% | [5]; at 50.0 µM 91.3% | [5]; at 100.0 µM 87% | [6]; at 33.0 µM 96% | [6]; at 100.0 µM 91% | [7]; [17] 95% | [7]; at 50.0 µM 82.9% | [8]; at 33.0 µM 97% | [8]; at 100.0 µM 93% | [9]; [17] 80% | [9]; at 50.0 µM 86% | [10]; at 33.0 µM 97% | [10]; [17] 96% | [10]; at 50.0 µM 89% | [10]; at 100.0 µM 90% | [11]; at 33.0 µM 95% | [11]; at 100.0 µM 91% | [12]; at 33.0 µM 97% | [12]; at 100.0 µM 83% | [13]; at 33.0 µM 91% | [13]; at 100.0 µM 94% | [14]; [17] 97% | [14]; at 50.0 µM 83.6% | [15]; at 33.0 µM 96% | [15]; at 100.0 µM 91%

Cc1nc2ccccc2c(=O)n1NC(=O)c1ccc(CS)cc1
inactive: [1]; at 1.2 µM 8% | [1]; at 3.7 µM 1% | [1]; at 11.0 µM 4% | [1]; at 33.0 µM 17% | [2]; at 1.2 µM -9% | [2]; at 3.7 µM 4% | [2]; at 11.0 µM -3% | [2]; at 33.0 µM 23% | [3]; at 1.2 µM -11% | [3]; at 3.7 µM -12% | [3]; at 11.0 µM -17% | [3]; at 33.0 µM 6% | [4]; at 1.2 µM 7% | [4]; at 3.7 µM 3% | [4]; [16] -24% | [4]; at 11.0 µM 4% | [4]; at 33.0 µM 23% | [4]; [17] 9% | [4]; at 50.0 µM 66.2% | [5]; at 1.2 µM -16% | [5]; at 3.7 µM -4% | [5]; [16] -27% | [5]; at 11.0 µM -13% | [5]; at 33.0 µM 23% | [5]; [17] 1% | [6]; at 1.2 µM -21% | [6]; at 3.7 µM -23% | [6]; at 11.0 µM -25% | [6]; at 33.0 µM 26% | [7]; [16] -14% | [7]; [17] 3% | [7]; at 50.0 µM 65.5% | [8]; at 1.2 µM 2% | [8]; at 3.7 µM -17% | [8]; at 11.0 µM -6% | [8]; at 33.0 µM 22% | [9]; [16] -29% | [9]; [17] 6% | [9]; at 50.0 µM 31.9% | [10]; at 1.2 µM 16% | [10]; at 3.7 µM -6% | [10]; [16] -13% | [10]; at 11.0 µM 16% | [10]; at 33.0 µM 45% | [10]; [17] 41% | [10]; at 50.0 µM -8.65% | [11]; at 1.2 µM 4% | [11]; at 3.7 µM 7% | [11]; at 11.0 µM 9% | [11]; at 33.0 µM 16%
active: [1]; at 100.0 µM 96% | [2]; at 100.0 µM 85% | [3]; at 100.0 µM 86% | [4]; at 100.0 µM 97% | [5]; at 50.0 µM 76.2% | [5]; at 100.0 µM 97% | [6]; at 100.0 µM 95% | [8]; at 100.0 µM 95% | [10]; at 100.0 µM 96% | [11]; at 100.0 µM 92%
